FBPA Giardia inh – inhibitors of Giardia lamblia fructose-1,6-bisphosphate aldolase | actives 0.71% (n = 290,000) | A8B2U2 | purified Giardia FBPA | Potency, µM (doses to about 59.6 µM), without a hit: at the highest dose activity, negative = inhibition, most hits filed as inhibitors; note: potency is the fitted concentration of half-maximal effect; % is set by controls: 0 for no effect and ±100 for the full control effect; nearly all actives have a fitted effect of over 55% in size
Target sequence (A8B2U2 whole entry, looked up): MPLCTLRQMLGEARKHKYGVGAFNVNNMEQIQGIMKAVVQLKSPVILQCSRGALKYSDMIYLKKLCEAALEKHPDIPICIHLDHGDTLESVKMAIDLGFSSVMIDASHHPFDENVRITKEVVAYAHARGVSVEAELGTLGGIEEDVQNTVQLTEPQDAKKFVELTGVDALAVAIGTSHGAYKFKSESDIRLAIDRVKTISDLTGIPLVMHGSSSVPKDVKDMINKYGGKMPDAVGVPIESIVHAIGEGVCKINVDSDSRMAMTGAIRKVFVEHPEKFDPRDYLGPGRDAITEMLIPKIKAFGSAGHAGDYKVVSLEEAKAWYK
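Giardia FBPA (40 nM reagent) was preincubated 10 min at RT with compound (up to 57.5 uM final), then substrate plus GAPDH/TPI/NAD/arsenate coupling system with diaphorase/resazurin was added; resorufin fluorescence (525/598 nm) was read after 20 min.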
Cycloheximide cs – counter-screen for Shiga toxin inhibitors: cycloheximide protein synthesis inhibition; cell reporter, cycloheximide protein synthesis inhibition counterscreen; max response, %; actives 12% (n = 300,000); AID 2314; in the data active = max response mostly above about 13%, no sharp cut-off; inactive = mostly below about 14%; note: read at 38.3 µM for the half of the compounds with a filed dose; 0% is about no effect
Pf growth 48h – P. falciparum growth inhibition at 48 hours (one generation) | Potency, µM (top dose mostly 28.7 µM), without a hit: at the highest dose activity change, negative = inhibition, hits mostly inhibitors | P. falciparum luciferase growth in erythrocytes, 48 h | actives 5.9% (n = 310,000); note: potency is the fitted concentration of half-maximal effect; % is set by controls: 0 for no effect and ±100 for the full control effect
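Here the parasites carry a stable luciferase gene and grow inside erythrocytes in Albumax-based RPMI medium with compound for one erythrocytic cycle. Activity is scored as loss of luminescent signal.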
NS1 inh – inhibitors of influenza NS1 protein function; actives 0.4% (n = 270,000); AID 2326; Potency, µM (series often up to 46.1 µM), for the others: at the highest dose activity, positive = more growth; calls by dose curve; note: potency is the fitted concentration of half-maximal effect; actives are rising curves; nearly all actives have a fitted effect of over 50% in size
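Read-out: OD600 growth recovery of NS1-expressing budding yeast. Cells grown overnight at 30C in -URA glucose medium, washed, resuspended and diluted 1:100 in 2% galactose assay medium, pH 6.0. Same strain lacking NS1 served as positive control.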
Shiga inhibitor – Shiga toxin inhibition; Vero cells, Shiga toxin protein synthesis inhibition reporter; inhibition, % at 38.7 µM; actives 9.2% (n = 290,000); AID 2315; in the data active = inhibition mostly above about 28%, no sharp cut-off; inactive = mostly below about 43%; note: 0% is about no effect
Pf growth 96h – P. falciparum growth inhibition at 96 hours; P. falciparum luciferase reporter growth, 96 h; actives 6.9% (n = 320,000); Potency, µM (highest dose often 28.7 µM), for the others: at the highest dose activity change, negative = inhibition, hits mostly inhibitors; AID 504834; note: potency is the fitted concentration of half-maximal effect; % is set by controls: 0 for no effect and ±100 for the full control effect
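P. falciparum expressing integrated firefly luciferase, in erythrocytes at 2% hematocrit, 0.05% parasitemia, incubated with compounds 96 h at 37 C, 5% CO2. Growth inhibition read as loss of luminescence; two-generation exposure targets delayed-death apicoplast inhibitors.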
Starred values were filed as active, the others as inactive; u = inconclusive; x = no result given; + = active, no number; [ ] = dose if it differs, or a comment. Hits are enriched below; roughly 21% of the tested compounds scored in any of these assays. Unless noted, calls come from the whole dose curve; as a rule, active = well fitted curve in the direction sought with a large enough effect; inconclusive = small, poorly fitted or top-dose-only effect, or another doubt; inactive = no such curve, though single readings can be large; an effect the other way counts as inactive or inconclusive.

SMILES	FBPA Giardia inh	Cycloheximide cs	Pf growth 48h	NS1 inh	Shiga inhibitor	Pf growth 96h
CCN(CC)CCNC(=O)c1ccc(NC(=O)c2ccc(C(=O)c3ccccc3)cc2)cc1	x	x	5.9µM*	x	x	10µM*
COC(=O)c1cccc(NC(=O)Nc2ccc(Cl)c(Cl)c2)c1	-2%	38*	u	10%	59*	u
O=C(Oc1ccccc1)c1cccc(COC(=O)c2cnccn2)c1	8%	36*	16%	-28%	+	x
CN(C(=O)c1ccc2c(c1)OCO2)C1(C)CCS(=O)(=O)C1 (configuration not stated)	x	x	0%	x	x	-1%
COc1ccc(CN(C)CC(=O)N(C)CC(=O)Nc2ccccc2Br)cc1F	x	x	u	x	x	-16%
O=C(C1CC1)N1CCc2cc(Br)cc(S(=O)(=O)NC3CCCCC3)c21	-3%	-2	4.7µM*	-37%	-11	u
CCOC(=O)c1c(C)[nH]c(C(=O)OCc2ccccc2F)c1C	2%	50*	56%	6%	115*	161%
O=C1OC(N2C(=O)CC[C@H]2C(=O)Nc2ccc(Br)cc2F)c2ccccc21 (some centres not stated)	11%	-2	-4%	-9%	8	3%
CC(C)C(NS(=O)(=O)c1ccccc1F)C(=O)OCC(=O)NCc1ccco1 (configuration not stated)	x	x	-7%	x	x	-3%
COc1ccc(OC)c(C2CC(=O)N3CN(c4ccccc4F)CSC3=C2C#N)c1 (configuration not stated)	u	7	x	-29%	39	u
COc1ccc(C(CC(=O)N2CCCCC2)c2c(OC)cc(OC)c3c(-c4ccccc4)cc(=O)oc23)cc1 (configuration not stated)	-1%	-2	12µM*	3%	-8	13µM*
COc1ccc(C2=NS(=O)(=O)N(C)C(C(=O)N3CCCCC3)=C2)cc1OC	9%	1	-12%	5%	-4	u
CCc1cc(C(=O)COc2ccc(F)cc2)c(O)cc1O	3%	20*	5%	-48%	40*	-5%
CCOc1ccccc1NC(=O)C1COc2ccccc2O1 (configuration not stated)	16%	9	u	-60%	22	u
Cc1cc(=O)oc2cc(OCC3CC(c4ccccc4)=NO3)ccc12 (configuration not stated)	-1%	21*	x	-9%	53*	-41%
O=Nc1c(O)[nH]c2c(Cl)c(Cl)ccc12	5%	-5	x	x	-3	x
C=CCNC(=S)Nc1sc2c(c1C(N)=O)CCCC2	u	15*	7%	0%	56	2%
C#C[C@]1(O)CC[C@H]2[C@H]3CCc4cc(O)ccc4[C@@H]3CC[C@@]21C	-4%	-1	x	x	-5	x
Cc1ncsc1C(=O)N1N=C2/C(=C/c3ccc(N4CCOCC4)cc3)CCCC2C1c1ccc(N2CCOCC2)cc1 (configuration not stated)	-2%	34	u	8%	3	5.2µM*
CC(C)(C)c1ccc(C(=O)CC(=O)c2cc(Cl)ccc2O)cc1	-3%	12	4.7µM*	-6%	53	x
O=C(c1ccncc1)N1CCC2(CC1)CCN(c1ccncc1)CC2	1%	x	x	x	x	x
CC1(C)Cc2c(C#N)c(NCCN3CCOCC3)nc(-c3ccco3)c2CO1	-6%	-2	13µM*	10%	-10	10µM*
CCOC(=O)Cc1csc(NC(=O)c2ccoc2C)n1	1%	29*	73%	2%	84*	x
Cc1cc(OCC(=O)N2CCCCCC2)ccc1[N+](=O)[O-]	-2%	43*	121%	-4%	17	53%
Cc1ccc(C)c(N2CCN(C(=O)c3ccc(NC4=NC5CS(=O)(=O)CC5S4)cc3)CC2)c1 (configuration not stated)	-21%	-5	-1%	18%	-3	10µM*
SMILES	FBPA Giardia inh	Cycloheximide cs	Pf growth 48h	NS1 inh	Shiga inhibitor	Pf growth 96h
COc1ccccc1N1CCN(/N=C\c2cccnc2)CC1	u	-3	17%	-7%	-1	u
Cc1cc(C(=O)COC(=O)COc2ccc(C#N)cc2)c(C)n1C1CC1	x	x	8%	x	x	30%
C=C(C(C)=O)C(O)c1ccc2ccccc2c1 (configuration not stated)	8%	x	x	x	x	x
Cc1[nH][nH]c(=O)c1C(c1ccc(-c2cccc(Cl)c2)o1)c1c(C)[nH][nH]c1=O	5µM*	-5	65%	-1%	6	u
O=C(O)[C@@H](Cc1c[nH]c2ccccc12)C(=O)NO	x	x	x	17%	x	x
COc1ccc(N/C=C2/CCCCC2=O)cc1	14%	78*	47%	u	129*	u
O=C(Nc1cccnc1)c1noc2c1CCCC2	-9%	47*	109%	-8%	85*	34%
